# Measured values reported in PubChem BioAssay AID1671448 (Corson Lab, School of Medicine, Indiana University, 2021).
# Among all 20,000 compounds or so, about 660 (3.3%) were called active.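 The calls were made as follows: active = enzyme reaction rate more than 3 SD below the solvent-only control wells on the same plate; inactive = the rest.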 Many of the other results were omitted from the sample, so actives are more common in it than they were.
# Target: Ferrochelatase, mitochondrial (Homo sapiens) (UniProt P22830)
# Test: inhibitors of human ferrochelatase, primary screen, biochemical, purified FECH, Ni-mesoporphyrin absorbance (AID 1671448)
# Conditions: Ni-mesoporphyrin absorbance 550 nm, screened at 10 µM (by protocol)
# Chain of Ferrochelatase, mitochondrial (Homo sapiens) (P22830 whole entry, looked up): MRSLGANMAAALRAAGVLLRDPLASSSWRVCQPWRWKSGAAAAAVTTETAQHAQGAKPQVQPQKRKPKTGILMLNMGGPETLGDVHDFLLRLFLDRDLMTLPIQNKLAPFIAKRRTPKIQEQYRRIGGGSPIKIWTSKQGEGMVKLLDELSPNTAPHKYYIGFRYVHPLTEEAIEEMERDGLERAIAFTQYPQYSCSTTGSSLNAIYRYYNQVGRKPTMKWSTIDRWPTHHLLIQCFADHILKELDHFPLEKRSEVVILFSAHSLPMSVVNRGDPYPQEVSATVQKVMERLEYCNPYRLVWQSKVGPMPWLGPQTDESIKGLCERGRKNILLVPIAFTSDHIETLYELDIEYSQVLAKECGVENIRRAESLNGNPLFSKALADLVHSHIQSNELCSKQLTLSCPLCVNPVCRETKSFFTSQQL
row,SMILES,outcome
1,Cc1ccsc1CN(CCO)C(=O)c1ccc2c(c1)CCCO2,inactive
2,O=C(Nc1ccccc1)c1cc2n(n1)CCN(Cc1cnc[nH]1)C2,inactive
3,O=C(NCc1ccccn1)C1CCN(c2ccc(-c3ccc(Br)s3)nn2)CC1,inactive
4,CCc1ccc(S(=O)(=O)Nc2ccc(Sc3c(CC)c(C)nc4ncnn34)cc2)cc1,active
5,Cc1cccc(-c2nc3nc(CN(C)Cc4ccccc4)cc(=O)n3[nH]2)c1,active
6,OCCCc1nc2ccccc2n1-c1ccc2[nH]ccc2c1,inactive
7,CCC(=O)Nc1ccccc1-c1nnc(SC(CC)C(=O)Nc2ccc(OC)cc2)[nH]c1=O (centres undefined),inactive
8,COc1ccccc1CNc1nc2nc(CNc3ccc(F)cc3)cc(=O)n2[nH]1,inactive
9,Cc1ccsc1CN(C)C(=O)c1ccc(-c2ncn[nH]2)cc1,inactive
10,O=C(Nc1nc2n(n1)C(c1ccc(Cl)cc1)C=C(c1ccc(Cl)cc1)N2)c1ccccc1 (centres undefined),inactive
11,C=CCn1c(=O)c2cnc(-c3ccc(Cl)cc3)nc2n(C)c1=O,active
12,O=C(NCc1ccccc1)c1nc[nH]c1C(=O)NCc1cccc(C(F)(F)F)c1,active
13,Cc1cc(C)cc(Nc2nc(N3CCOCC3)nc3c2cnn3-c2ccccc2)c1,inactive
14,CCOc1ccc(-c2nc(CSc3nc4c(c(=O)[nH]3)CCCC4)c(C)o2)cc1OC,inactive
15,CNCc1cc(-c2ccc(C)c3ncccc23)ccc1OC,inactive
16,CN(CCC1CCCCO1)C(=O)c1ccc(CSc2ncn[nH]2)o1 (centres undefined),inactive
17,CN1CCC(Cc2noc(CCc3nc4cccnc4n3C)n2)CC1,inactive
18,CCCc1cc(NCc2ccc(OC)cc2)n2nc(-c3cccnc3)nc2n1,inactive
19,Cc1cccc(CN2CCCN(CC(=O)Nc3ccc(Cl)cc3)S2(=O)=O)c1,inactive
20,Cc1cc(NC(=O)c2ccc(C(C)(C)C)cc2)n(-c2ncnc3c2cnn3-c2ccc(Cl)cc2)n1,inactive
21,Cc1cc(Sc2ccc(NC(=O)Nc3ccc(F)c(Cl)c3)cc2)n2ncnc2n1,inactive
22,COc1nc2c(cc1CNC(=O)c1ccncc1F)C(=O)N(C1CCCC1)C2,inactive
23,CCc1nc(C)sc1CNC(=O)[C@H](N)CC(C)C,inactive
24,CCOc1ccc(NC(=O)Nc2c(C)nc3nc(C4CC4)[nH]n3c2=O)cc1,inactive
25,CCCc1cc(Sc2ccc(NC(=O)Nc3cccc(F)c3)cc2)n2ncnc2n1,inactive
26,COc1ccc(N2CCCS2(=O)=O)cc1NC(=O)COc1ccc(C)cc1,inactive
27,COc1ccc(CNc2nc3nc(CNc4ccc(Br)cc4)cc(=O)n3[nH]2)cc1,inactive
28,Cc1ccc(S(=O)(=O)N2CCN(c3cc(-c4cccc(F)c4)ncn3)CC2)cc1C,inactive
29,Cc1noc(C)c1S(=O)(=O)N1CC(c2cccnc2)C1,inactive
